# Results as given in PubChem BioAssay (NCATS).
# Several values for one entry are separate records, joined by “and”; a condition that tells them apart may be missing. Identical values can stand only once. Results filed as inconclusive are left out. The source holds several records for some structures; these can differ, active in one and inactive in another. Activity calls are given as the source filed them. Calls follow the shape of the dose curve; as a rule, active = well fitted curve in the direction sought with a large enough effect; inconclusive = small, poorly fitted or top-dose-only effect, or another doubt; inactive = no such curve, though single readings can be large; an effect the other way counts as inactive or inconclusive.
# Assay: Primary qHTS for inhibitors of nuclear receptor binding SET domain protein 2 (NSD2) in an isogenic RCH-ACV NSD2 p.E1099K mutant (9B) (AID 1645876)
# Conditions: RCH-ACV NSD2 E1099K (9B) viability, CellTiter-Glo, 72 h; series mostly up to 44.9 µM; activity change, negative = viability loss: at the top concentration
# % is scaled to controls: 0 for no effect and ±100 for the full control effect; potency is read from the fitted curve at half-maximal effect.
# Also: nearly all actives have a fitted effect of over 70% in size.
SMILES,"activity change, negative = viability loss",Potency,outcome
CC(C)Cn1cnc2c(N)nc3ccccc3c21,-16.9% [at 17.3 µM] (inactive),–,–
O=S(=O)(c1cccc2cnccc12)N1CCCNCC1,-4.99% (inactive),–,–
COC(=O)Nc1nc2ccc(S(=O)c3ccccc3)cc2[nH]1 (stereo unspecified),–,10.5 µM (active) and 596 nM (active),–
C[C@@H]1C[C@H]2[C@@H]3CCC4=CC(=O)C=C[C@]4(C)[C@@]3(Cl)[C@@H](O)C[C@]2(C)[C@@]1(OC(=O)c1ccco1)C(=O)CCl,–,23.7 µM (active),–
Nc1ccc(S(=O)(=O)Nc2ccccn2)cc1,1.16% (inactive),–,–
CC1=CC(=O)c2ccccc2C1=O,–,31.6 µM (active) and inactive,–
Oc1c(Cl)cc(Cl)c2cccnc12,–,3.76 µM (active),–
COc1ncnc(NS(=O)(=O)c2ccc(N)cc2)c1OC,–,inactive,–
NC(=O)c1ccc2[nH]ccc2c1,-1.97% (inactive),–,–
C#CCN[C@@H]1CCc2ccccc21,–,–,inactive
COc1ccc(-c2ccc3cc(C(=O)O)ccc3c2)cc1C12CC3CC(CC(C3)C1)C2,–,inactive,–
CC(=O)[C@H]1CC[C@H]2[C@@H]3CC=C4C[C@@H](O)CC[C@]4(C)[C@H]3CC[C@]12C,–,inactive,–
CCn1cc(C(=O)O)c(=O)c2cc(F)c(N3CCNCC3)cc21,–,inactive,–
CCCCOc1ccc(CC(=O)NO)cc1,–,inactive and 16.6 µM (active),–
CS(=O)(=O)c1ccc([C@@H](O)[C@@H](CO)NC(=O)C(Cl)Cl)cc1,-24.8% (inactive),–,–
C[C@]12C=CC(=O)C=C1CC[C@@H]1[C@@H]2C(=O)C[C@@]2(C)[C@H]1CC[C@]2(O)C(=O)CO,-18.1% (inactive),–,–

SMILES,"activity change, negative = viability loss",Potency,outcome
CC[C@H](NC(C)C)[C@H](O)c1ccc(O)c2[nH]c(=O)ccc12,–,inactive,–
Cn1c(=O)c2c(ncn2CC(O)CO)n(C)c1=O (stereo unspecified),-6.9% (inactive),–,–
CCCCCCNC(=O)n1cc(F)c(=O)[nH]c1=O,–,8.41 µM (active) and 10.5 µM (active),–
CO[C@@]12[C@H](COC(N)=O)C3=C(C(=O)C(C)=C(N)C3=O)N1C[C@@H]1N[C@@H]12,-4.1% (inactive),–,–
OCc1ccc(-c2nn(Cc3ccccc3)c3ccccc23)o1,–,3.72 µM (active),–
CNCC[C@H](Oc1cccc2ccccc12)c1cccs1,–,23.7 µM (active),–
CO[C@@H]1[C@@H](OC(N)=O)[C@@H](O)[C@H](Oc2ccc3c(O)c(NC(=O)c4ccc(O)c(CC=C(C)C)c4)c(=O)oc3c2C)OC1(C)C,–,inactive,–
CCC(C)(C)c1ccc(CC(C)CN2C[C@@H](C)O[C@@H](C)C2)cc1 (stereo partly specified),-24.2% (inactive),–,–
CCOc1cc(N)c(Cl)cc1C(=O)NCC1CN(Cc2ccc(F)cc2)CCO1 (stereo unspecified),–,21.1 µM (active),–
C1CCC(C(CC2CCCCN2)C2CCCCC2)CC1 (stereo unspecified),–,7.42 µM (active),–
NNC(=O)c1ccncc1,–,inactive,–
C[C@@H]1CN(c2c(F)c(N)c3c(=O)c(C(=O)O)cn(C4CC4)c3c2F)C[C@H](C)N1,-1.97% (inactive),–,–
COc1cc([C@@H]2c3cc4c(cc3[C@H](O)[C@H]3COC(=O)[C@H]23)OCO4)cc(OC)c1OC,–,7.5 nM (active) and 37.2 nM (active),–
CN1CCN(c2c(F)cc3c(=O)c(C(=O)O)cn(CCF)c3c2F)CC1,7.18% (inactive),–,–
NC(=O)c1cccc(N)c1,3.19% (inactive),–,–

# Assay: Primary qHTS for inhibitors of nuclear receptor binding SET domain protein 2 (NSD2) in an RCH-ACV wild type WT cells (2C) (AID 1645877)
# Conditions: RCH-ACV (leukaemia line) NSD2 WT (2C) viability, CellTiter-Glo, 72 h; series mostly up to 44.9 µM; activity change, negative = cell killing: at the top concentration
SMILES,"activity change, negative = cell killing",Potency,outcome
CC(C)Cn1cnc2c(N)nc3ccccc3c21,-8.58% [at 17.3 µM] (inactive),–,–
COC(=O)Nc1nc2ccc(S(=O)c3ccccc3)cc2[nH]1 (stereo unspecified),–,7.42 µM (active) and 335 nM (active),–
C[C@@H]1C[C@H]2[C@@H]3CCC4=CC(=O)C=C[C@]4(C)[C@@]3(Cl)[C@@H](O)C[C@]2(C)[C@@]1(OC(=O)c1ccco1)C(=O)CCl,–,inactive and 1.2 nM (active),–
Nc1ccc(S(=O)(=O)Nc2ccccn2)cc1,–,–,inactive
Oc1c(Cl)cc(Cl)c2cccnc12,–,3.32 µM (active),–
COc1ncnc(NS(=O)(=O)c2ccc(N)cc2)c1OC,–,inactive,–
NC(=O)c1ccc2[nH]ccc2c1,-10.3% (inactive),–,–
C#CCN[C@@H]1CCc2ccccc21,–,–,inactive
COc1ccc(-c2ccc3cc(C(=O)O)ccc3c2)cc1C12CC3CC(CC(C3)C1)C2,–,inactive,–
CC(=O)[C@H]1CC[C@H]2[C@@H]3CC=C4C[C@@H](O)CC[C@]4(C)[C@H]3CC[C@]12C,–,inactive,–
CCn1cc(C(=O)O)c(=O)c2cc(F)c(N3CCNCC3)cc21,–,inactive,–
CCCCOc1ccc(CC(=O)NO)cc1,–,inactive and 16.6 µM (active),–
C[C@]12C=CC(=O)C=C1CC[C@@H]1[C@@H]2C(=O)C[C@@]2(C)[C@H]1CC[C@]2(O)C(=O)CO,-1.9% (inactive),–,–
CC[C@H](NC(C)C)[C@H](O)c1ccc(O)c2[nH]c(=O)ccc12,1.63% (inactive),–,–
Cn1c(=O)c2c(ncn2CC(O)CO)n(C)c1=O (stereo unspecified),–,–,inactive
CCCCCCNC(=O)n1cc(F)c(=O)[nH]c1=O,–,7.5 µM (active) and 8.33 µM (active),–
CO[C@@]12[C@H](COC(N)=O)C3=C(C(=O)C(C)=C(N)C3=O)N1C[C@@H]1N[C@@H]12,5.73% (inactive),–,–
OCc1ccc(-c2nn(Cc3ccccc3)c3ccccc23)o1,–,4.17 µM (active),–
CNCC[C@H](Oc1cccc2ccccc12)c1cccs1,–,23.7 µM (active),–
CO[C@@H]1[C@@H](OC(N)=O)[C@@H](O)[C@H](Oc2ccc3c(O)c(NC(=O)c4ccc(O)c(CC=C(C)C)c4)c(=O)oc3c2C)OC1(C)C,–,inactive,–
C1CCC(C(CC2CCCCN2)C2CCCCC2)CC1 (stereo unspecified),–,8.33 µM (active),–
NNC(=O)c1ccncc1,–,inactive,–
C[C@@H]1CN(c2c(F)c(N)c3c(=O)c(C(=O)O)cn(C4CC4)c3c2F)C[C@H](C)N1,-12.6% (inactive),–,–
COc1cc([C@@H]2c3cc4c(cc3[C@H](O)[C@H]3COC(=O)[C@H]23)OCO4)cc(OC)c1OC,–,6 nM (active) and 29.5 nM (active),–
NC(=O)c1cccc(N)c1,–,–,inactive
